In all, about 59,000 compounds went through this assay and about 60 (0.1%) were called active. How the calls were made is not given here. The list comes from a sample in which actives are over-represented; it also holds similar structures and randomly drawn compounds.
Assay: qHTS Assay for Spectroscopic Profiling in A488 Spectral Region
Settings: compound autofluorescence; max dye equivalency: Compound Type: qHTS ECL - SigmaAldrich, active compounds read high unless noted; outcome: dye equivalency, Compound Type: qHTS ECL - MLSMR unless noted
Summary of the method: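 Spectroscopic profiling in the A488 region: compounds in pH 8.0 Tris (100 mM), 15 min RT, CCD imaging with 480 nm excitation and 540 nm emission; responses normalized against A488 dye standards.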

Compound | max dye equivalency | outcome
COCCn1c(=O)c(-c2cc(F)cc(F)c2)nc2cncnc21 | – | inactive [dye equivalency, Compound Type: qHTS ECL - Pharmacopeia]
CC(C)NC(=O)N1CC[C@@]2(CCCN(C(=O)c3cccc(F)c3)C2)C1 | 33 nM [Compound Type: qHTS ECL - Pharmacopeia, active compounds read high] (active) | –
Cc1nn(-c2ccccc2)c2c1C(=O)NC(=O)C(C)(C)C2 | – | inactive
COC(=O)Cc1nc2ccccc2[nH]1 | – | inactive [dye equivalency, Compound Type: qHTS ECL - DPISMR]
O=c1cnc2cnc(Nc3ccccc3)nc2n1Cc1ccc(F)cc1 | – | inactive [dye equivalency, Compound Type: qHTS ECL - Pharmacopeia]
O=C(O)C1CCCN1S(=O)(=O)c1ccc2c(c1)CCC2 (configuration not stated) | – | inactive
C=CCN(CC=C)C(=O)CN1C(=O)c2ccccc2C1=O | – | inactive
Cc1noc(C)c1S(=O)(=O)Nc1ccc(C(=O)O)cc1 | – | inactive [dye equivalency, Compound Type: qHTS ECL - DPISMR]
CCOC(=O)N1CCN(C(=O)c2ccc3nc4cc(Cl)ccc4c(=O)n3c2)CC1 | – | inactive
CCOC(=O)C1CCN(Cc2coc3ccc(Cl)cc3c2=O)CC1 | – | inactive [dye equivalency, Compound Type: qHTS ECL - DPISMR]
FC(F)(F)c1cccc(Nc2ncnc3ccccc23)c1 | – | inactive [dye equivalency, Compound Type: qHTS ECL - DPISMR]
Nc1ccc2c3c(cccc13)C(=O)NC2=O | 95 nM (active) | –
Cc1noc(C)c1C(=O)OCC(=O)/C=C1\N(C)c2ccccc2C1(C)C | – | inactive
CC1(c2ccccc2Cl)NC(=O)N(CC(=O)NC(=O)NCc2ccco2)C1=O (configuration not stated) | – | inactive
CCNc1ncc2nc(CCc3ccccc3)c(=O)n(-c3ccc(OC)cc3)c2n1 | – | inactive [dye equivalency, Compound Type: qHTS ECL - Pharmacopeia]
O=C(Nc1ccccc1)N(Cc1cccnc1)Cc1ccco1 | – | inactive [dye equivalency, Compound Type: qHTS ECL - DPISMR]
CCC(C)(C)NC(=O)C(c1cccn1C)N(Cc1ccc(C)cc1)C(=O)Cn1nnc2ccccc21 (configuration not stated) | – | inactive
COc1ccc(C(=O)N2CCC[C@@]3(CCN(C(=O)NC(C)C)C3)C2)cc1 | – | inactive [dye equivalency, Compound Type: qHTS ECL - Pharmacopeia]
CC(c1ccco1)N(C(=O)c1ccc(S(=O)(=O)N2CCCCC2)cc1)c1ccccn1 (configuration not stated) | – | inactive
CN1[C@H]2CC(OC(=O)[C@@H](CO)c3ccccc3)C[C@H]1[C@H]1O[C@H]12 (some centres not stated) | – | inactive [dye equivalency, Compound Type: qHTS ECL - Prestwick]
O=C(CSc1nnc(-c2ccncc2)n1C1CCCCC1)Nc1ccccc1 | – | inactive
COC(=O)C(C)N(C#N)c1nc(C)nc(C)n1 (configuration not stated) | – | inactive [dye equivalency, Compound Type: qHTS ECL - DPISMR]
CCON=C1C(C)(C)C(C)(C)C(C)(C)C1(C)C | – | inactive [dye equivalency, Compound Type: qHTS ECL - NCI]
O=C(N1CCOCC1)N1CCOCC1 | – | inactive

Compound | max dye equivalency | outcome
N#Cc1cccc(-c2nc3cnc(N4CCNCC4)nc3n(C3CC3)c2=O)c1 | – | inactive [dye equivalency, Compound Type: qHTS ECL - Pharmacopeia]
O=C(c1cccc(F)c1)N1CCC2(CC1)CCN(c1ccccc1)CC2 | – | inactive [dye equivalency, Compound Type: qHTS ECL - Pharmacopeia]
N#Cc1ccc(CN2CCCC3(CCN(C(=O)c4ccco4)CC3)C2)cc1 | – | inactive [dye equivalency, Compound Type: qHTS ECL - Pharmacopeia]
CN1CCN(C(=O)C2C3C=CC(C3)C2C(=O)O)CC1 (configuration not stated) | – | inactive
CCNC(=O)CN(c1ccc(C)cc1)S(=O)(=O)c1ccc(SC)cc1 | – | inactive
Cc1cc(C)c2c(c1)c(C)cc1nnc(SCC(=O)NCc3ccco3)n12 | – | inactive
CCCOc1ccccc1C(=O)NCCCC(=O)O | – | inactive
COc1ccc(-n2c(=O)c(C)nc3cnc(N4CCOCC4)nc32)cc1 | – | inactive [dye equivalency, Compound Type: qHTS ECL - Pharmacopeia]
CCOC(=O)CSc1nnc(-c2ccncc2)o1 | – | inactive [dye equivalency, Compound Type: qHTS ECL - DPISMR]
O=c1c(-c2ccc(F)cc2)nc2cncnc2n1-c1ccccc1 | – | inactive [dye equivalency, Compound Type: qHTS ECL - Pharmacopeia]
CCCc1nc2ccccc2c(=O)n1/N=C/c1ccc(O)c(O)c1 | – | inactive [dye equivalency, Compound Type: qHTS ECL - DPISMR]
CC[C@@H]1Cc2cc(O)ccc2C2=C1c1ccc(O)cc1C[C@H]2CC | – | inactive [dye equivalency, Compound Type: qHTS ECL - SigmaAldrich]
CCOc1cc(S(=O)(=O)NC2CC(C)(C)NC(C)(C)C2)ccc1F | – | inactive [dye equivalency, Compound Type: qHTS ECL - DPISMR]
COc1ccc(NC(=O)N2CC3(CCN(C(C)=O)CC3)C2)cc1 | – | inactive [dye equivalency, Compound Type: qHTS ECL - Pharmacopeia]
CCn1ccnc1C[C@@H]1COc2ccccc2O1 | – | inactive [dye equivalency, Compound Type: qHTS ECL - SigmaAldrich]
CCOc1ccc(NC(=O)Nc2ccc(N(C)C(C)=O)cc2)cc1 | – | inactive [dye equivalency, Compound Type: qHTS ECL - DPISMR]
Nc1nc(N)c2[nH]c(CNc3ccc(C(=O)O)cc3)nc2n1 | – | inactive [dye equivalency, Compound Type: qHTS ECL - NCI]
COCCn1c(=O)c(-c2cccs2)nc2cnc(N3CCN(C)CC3)nc21 | – | inactive [dye equivalency, Compound Type: qHTS ECL - Pharmacopeia]
COc1cccc(Cn2c(=O)c(CCc3ccccc3)nc3cnc(N(C)C)nc32)c1 | – | inactive [dye equivalency, Compound Type: qHTS ECL - Pharmacopeia]
c1ccc(-n2ncc3c2ncn2c(C4CCCCC4)nnc32)cc1 | – | inactive [dye equivalency, Compound Type: qHTS ECL - DPISMR]
Cc1ccc(-c2nnc(SC(C)C#N)n2N)cc1 (configuration not stated) | – | inactive
O=C(Nc1nn(Cc2ccccc2F)cc1Br)c1cccs1 | – | inactive [dye equivalency, Compound Type: qHTS ECL - DPISMR]
O=C(Cn1c(-c2ccccn2)nc2ccccc21)NCCN1CCOCC1 | – | inactive [dye equivalency, Compound Type: qHTS ECL - DPISMR]
